Measured values as given in PubChem BioAssay (NCATS).
Records with an inconclusive call do not appear. Calls of active or inactive are those of the source. Calls come from the whole dose curve; as a rule, active = well fitted inhibition curve with a large enough effect; inconclusive = small, poorly fitted or top-dose-only effect; inactive = flat fitted curve, though single readings scatter.

Tested on: CRL-7250
Test: qHTS assay to identify novel small-molecules to repurpose for Merkel cell carcinoma treatment (AID 1296009); note: nearly all actives have a fitted effect of over 60% in size
Settings: MCC and control cell lines, CellTiter-Glo viability, 72 h; series mostly up to 92 µM; activity change, negative = cytotoxicity: at the top concentration
Method in brief: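 Cells were treated for 72 hr at 37 degree celsius with compounds in 8- or 11-point dose response. Viability was read by CellTiter-Glo luminescence, normalized to no-cell (cytotoxicity) and DMSO controls.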

Row | Compound | outcome
1 | C=C(C(=O)O)[C@@H]1CC[C@@]2(C)CC[C@H](O)[C@@]2(C(C)=O)C1 | inactive
2 | COc1ccc(C2COc3cc(O)ccc3C2)c(O)c1OC (stereo not given) | inactive
3 | CCC/C=C/C=C/C1CC(O)C(O)C(=O)C1CO (stereo not given) | inactive
4 | COC(=O)[C@H](O)[C@H]1C(C)(C)[C@H](OC(C)=O)[C@@]2(O)C(=O)[C@]1(C)C1CC[C@]3(C)C(CC(=O)O[C@H]3c3ccoc3)[C@]13O[C@@H]32 (stereo not given in full) | inactive [at 17.4 µM]
5 | COc1ccc2c(c1)O[C@H](O[C@@H]1O[C@H](CO)[C@@H](O)[C@H](O)[C@H]1O)C(=O)N2 | inactive
6 | CC1(C)C2CC[C@]3(C)C(C(=O)C=C4[C@H]5C[C@@](C)(C(=O)O)CC[C@]5(C)CC[C@]43C)[C@@]2(C)CC[C@@H]1O (stereo not given in full) | inactive [at 17.4 µM]
7 | Cc1cc(C(=O)N2Cc3cnn(C)c3Nc3ccccc32)ccc1CNC(=O)N1CCN(Cc2cc(O)cc(O)c2)CC1 | inactive
8 | C=C1C(OC(C)=O)CCC2(C)CC3(O)OC(=O)C(C)=C3CC12 (stereo not given) | inactive
9 | CC1(C)CC[C@]2(C(=O)O)CC[C@]3(C)C(=CCC4[C@@]5(C)C[C@@H](O)[C@H](O)C(C)(C)C5CC[C@]43C)C2C1 (stereo not given in full) | inactive [at 17.4 µM]
10 | COC1C2=C(COC2=O)C2(C)CCCC(C)(CO)C2C1OC(=O)c1ccccc1 (stereo not given) | inactive [at 17.4 µM]
11 | COc1cccc(-n2nc(C(=O)O)cc2-c2ccc(C3CCCCC3)c(Cl)c2)c1 | inactive
12 | CC1OC(O[C@H]2[C@@H](O)C[C@@]3(C)C([C@H](O)C[C@]4(C)C3CC=C3C5CC(C)(C)CC[C@]5(C(=O)OC5OC(CO)C(O)C(O)C5OC5OCC(OC6OCC(OC7OCC(O)C(O)C7O)C(O)C6O)C(OC6OCC(O)(CO)C6O)C5O)CC[C@]34C)[C@]2(C)CO)C(O)C(O)C1O (stereo not given in full) | inactive [at 9.27 µM]
13 | C/C=C(\C)C(=O)OCC1OC(OC2OC(CO)C(O)C(O)C2O)C(O)C(O)C1O (stereo not given) | inactive [at 17.4 µM]
14 | CC(C)(C)c1ccc(C(=O)Nc2cn3cc(-n4ccnc4)ccc3n2)cc1 | inactive
15 | O=C(Nc1c(-c2cccs2)nc2ccccn12)c1ccc(Cl)cc1 | inactive
16 | CC(C)C1=CC2=CCC3[C@](C)(CCC[C@@]3(C)C(=O)O)C2CC1=O (stereo not given in full) | inactive
17 | CC1(C)CCCC2(C)C=C(C(=O)O)C(O)CC12 (stereo not given) | inactive
18 | C=C1C(=O)OC[C@H]2C(C(=O)O)=CC3CC(C)(C)C[C@@]132 (stereo not given in full) | inactive
19 | CC1=C(C)C(=O)OC(C(C)C2C(O)CC3C4C5OC5C5(O)CC(OC6OC(CO)C(O)C(O)C6O)CC(O)C5(C)C4CCC32C)C1 (stereo not given) | inactive [at 17.4 µM]
20 | CC(C)(C)NCC(O)COc1cccc2c1CCCC2=O (stereo not given) | inactive

Row | Compound | outcome
21 | C=C1C2(CCC(=O)OC2(C)C)CC(OC(=O)/C(C)=C/C)C2(C)C13OC14C(=O)OC(C)(C(=O)C12C(=O)OC4C)C3OC(C)=O (stereo not given) | inactive [at 17.4 µM]
22 | COC1C=C(C)C(O)(CO)C2(C)CCCC(C)(C)C12 (stereo not given) | inactive
23 | NC1(c2ccc(NC(=O)c3ccnc(-c4cc(C(=O)O)ccn4)c3)cc2)CC1 | inactive
24 | C[C@@H]1CC[C@]2(C(=O)O[C@@H]3O[C@H](CO)[C@@H](O)[C@H](O)[C@H]3O)CC[C@]3(C)C(=CCC4[C@@]5(C)C[C@@H](O)[C@H](O)C(C)(C)C5CC[C@]43C)C2[C@]1(C)O (stereo not given in full) | inactive [at 17.4 µM]
25 | COc1cccc(C(=O)N2CCN(C(=O)COc3cccc(C)c3)CC2)c1OC | inactive
26 | C[C@@H]1O[C@@H](O[C@H]2[C@H](O[C@H]3CC[C@@]4(C)C(CC[C@]5(C)C4CC=C4[C@@H]6CC(C)(C)CC[C@]6(C(=O)O[C@@H]6OC[C@H](O)[C@H](O)[C@H]6O[C@@H]6O[C@@H](C)[C@H](O[C@@H]7O[C@H](CO)[C@@H](O)[C@H](O)[C@H]7O)[C@H](O)[C@H]6O)[C@H](O)C[C@]45C)C3(C)C)O[C@H](CO)[C@@H](O[C@@H]3OC[C@@H](O)[C@H](O)[C@H]3O)[C@@H]2O)[C@H](O)[C@H](O)[C@H]1O (stereo not given in full) | inactive [at 9.27 µM]
27 | C/C=C(\C)C(=O)OC1C2(O)CC3=C4CC(=O)OC(c5ccoc5)C4(C)CCC3C(C)(C2=O)C(C(OC(C)=O)C(=O)OC)C1(C)C (stereo not given) | inactive [at 17.4 µM]
28 | C[C@@H]1C[C@H]2OC(=O)[C@@]3(C)CCC[C@](C)(C23)[C@@]1(O)CCC1=CC(=O)OC1O (stereo not given in full) | inactive
29 | COC(=O)C1=COC(OC2OC(CO)C(O)C(O)C2O)C2C(C)CC(=O)C12O (stereo not given) | inactive [at 17.4 µM]
30 | OC[C@H]1O[C@@H](OC[C@H]2O[C@@H](OCc3ccccc3)[C@H](O)[C@@H](O)[C@@H]2O)[C@H](O)[C@@H](O)[C@@H]1O | inactive [at 17.4 µM]
31 | CC(C)C1NC(=O)C2CCCN2C1=O (stereo not given) | inactive
32 | COc1cccc(OC)c1-c1cc(C(=O)N[C@@H](CC(C)C)C(=O)O)nn1-c1ccnc2cc(Cl)ccc12 | inactive
33 | CC(=O)OC1C(C)C2C(OC3OC(CO)C(O)C(O)C3O)OC=C(C(=O)O)C2C1OC(=O)c1ccccc1 (stereo not given) | inactive [at 17.4 µM]
34 | Clc1cccc(COc2cncc(N3CCNCC3)n2)c1 | inactive
35 | C=C[C@@](C)(CCC=C(C)C)O[C@@H]1O[C@H](CO[C@@H]2OC[C@H](O)[C@H](O)[C@H]2O)[C@@H](O)[C@H](O)[C@H]1O | inactive [at 17.4 µM]
36 | C[C@@H]1O[C@@H](O[C@H]2[C@H](O[C@H]3[C@H](O[C@H]4CC[C@@]5(C=O)C(CC[C@]6(C)C5CC=C5C7CC(C)(C)C[C@@H](O)[C@]7(C)CC[C@]56C)C4(C)C)O[C@H](C(=O)O)[C@@H](O)[C@@H]3O)OC[C@@H](O)[C@@H]2O)[C@H](O)[C@H](O)[C@H]1O (stereo not given in full) | inactive [at 9.27 µM]
37 | CC(=O)OC(C)(C)/C=C/C(=O)[C@](C)(O)C1[C@H](O)C[C@@]2(C)[C@@H]3CC=C4[C@@H](C[C@H](O[C@@H]5O[C@H](CO)[C@@H](O)[C@H](O)[C@H]5O)C(=O)C4(C)C)[C@]3(C)C(=O)C[C@]12C (stereo not given in full) | inactive [at 17.4 µM]
38 | On1ncc(C2CCNCC2)c1-c1cccc(-c2ccccc2)c1 | inactive
39 | c1ccc(C(OC2CCN(CCCc3nn[nH]n3)CC2)c2ccccc2)cc1 | inactive
40 | CC(=O)/C=C/C1C(C)CC(O[C@@H]2O[C@H](CO)[C@@H](O)[C@H](O)[C@H]2O)CC1(C)C (stereo not given in full) | inactive
